Compound activity (PubChem BioAssay)
Rows were chosen to be rich in hits. Some 3.4% of all compounds tested hit in one or more screens of this group.
TWEAK-Fn14 inh = TWEAK-Fn14 signaling inhibition. TWEAK-stimulated Fn14 reporter cells, luciferase luminescence, 8 h. inhibition, % at 10 µM. 360,000 compounds, 2% hits; in the data active means inhibition above about 50%
HIF-2a inh = inhibitors of HIF-2a. inhibition, % at 18.8 µM. 786-0 RCC cells HIF-2a reporter, luciferase luminescence, overnight. 360,000 compounds, 0.72% hits;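 active means inhibition of the luminescence signal of 40% or more relative to plate controls, in a single-dose primary screen at 18.75 µM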
MITF TRPM1 inh = inhibitors of MITF-driven TRPM1 promoter in melanoma cells; SK-MEL-5 TRPM1 promoter luciferase, 24 h; inhibition, % at 12.5 µM; 330,000 compounds, 0.83% hits;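 active means mean inhibition across replicates of 60% or more, whatever share of single replicates reaches that level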
Shn3 inh set2 = inhibitors of Schnurri-3 3'UTR reporter in osteoblasts | Clone20 osteoblast Shn3 3'UTR firefly luciferase, 24 h | AID 588674 | 360,000 compounds, 0.52% hits | inhibition, % at 12.5 µM;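 active means mean inhibition of at least 75% with every replicate also reaching 75%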
EBV LMP1 NFkB = Epstein-Barr LMP1 NF-kappaB reporter inhibition; LMP1-induced NF-kappaB luciferase reporter cells, luminescence; inhibition, % at 12.5 µM; 350,000 compounds, 0.69% hits; AID 504558; in the data active means inhibition above about 41%
TROY NFkB inh = TROY signaling inhibition | Q293 LMP1-TROYcd NF-kB luciferase reporter, 4 h | inhibition, % at 10 µM | 360,000 compounds, 0.98% hits;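 active means compounds whose plate-normalised and pattern-corrected inhibition of the luciferase reporter signal at the single screening dose is 50% or more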
A number is an active result; - = inactive; ? = inconclusive; . = no result given.

SMILES	TWEAK-Fn14 inh	HIF-2a inh	MITF TRPM1 inh	Shn3 inh set2	EBV LMP1 NFkB	TROY NFkB inh
Cc1ccc(C(=O)NCCc2nnc3ccc(N4CCCC4)nn23)cc1	-	-	-	-	-	-
Cc1cccc(C)c1NC(=O)C(c1ccncc1)n1c(=O)c(-c2ccco2)nc2ccccc21 (centres undefined)	.	-	.	.	.	.
O=C(Nc1nc2ccccc2s1)c1cccc(S(=O)(=O)N2CCc3ccccc32)c1	70	-	-	-	-	-
O=C(CSC(=S)N1CCCC1)NCC(=O)Nc1ccccc1Br	-	-	-	-	-	-
Cc1ccc(/C=C2/SC(=S)N(CCCC(=O)Nc3cc([N+](=O)[O-])ccc3O)C2=O)cc1	-	65	-	-	-	-
COc1cccc(Oc2ccc(C(F)(F)F)cc2NC(=O)CN2C(=O)NC3(CCCC3)C2=O)c1	-	-	-	-	-	-
O=[N+]([O-])c1ccc(/C=[N+](\[O-])[C@@H]2CCCC[C@@H]2/[N+]([O-])=C/c2ccc([N+](=O)[O-])o2)o1	-	-	84	-	-	-
Cc1cc(C)c2c(N)c(C(=O)Nc3nccs3)sc2n1	66	-	-	-	-	-
Cc1ccc(-n2ncc(N(C)C)c(Cl)c2=O)cc1	55	-	-	-	-	-
Cc1ccc2cc(/C=N/NC(=O)c3ccc(F)cc3)c(Cl)nc2c1	-	-	-	-	-	-
CC1(C(=O)NS(=O)(=O)c2ccccc2Cl)CCN1C(=O)Cc1cc(F)ccc1F (centres undefined)	-	-	.	-	.	-
COc1ccc(CC(N)c2csc(NC(=O)c3cccc(OC(F)(F)F)c3)n2)cc1 (centres undefined)	-	-	.	-	.	-
COc1ccc(Cc2c(C(C)(C)C)nc3ccc(Br)cn23)c(C)c1	-	-	.	-	.	93
CCCCCCC(=O)N(O)C1CC(=O)N(c2ccc(F)cc2)C1=O (centres undefined)	-	-	-	-	-	-
C=CCN1C=CC(=C/C=C(/C#N)C(=O)OCC)C=C1	50	-	-	-	-	-
Fc1ccc(-c2nc3ccccc3c3nc4ccccc4n23)cc1	58	-	-	-	-	-
O=C(CSc1nnc(-c2ccccc2Br)o1)N1CCOCC1	-	-	-	-	-	-
COCCNc1nc(NCC2CCCCC2)c2sc(-c3ccccc3)cc2n1	-	-	.	-	.	-
CCCCSc1nc(CCC)cc(=O)[nH]1	92	-	-	-	-	-
COc1ccc(/C=C2/SC(=S)N(CCCC(=O)Nc3cccc(O)c3)C2=O)cc1	-	56	-	-	-	-
Cc1ccccc1S(=O)(=O)NC(=O)C1(C)CCN1C(=O)C(C)(C)c1ccccc1 (centres undefined)	-	-	.	-	.	-
CC(=O)c1ccc(-c2cccc(-c3cc(=O)oc4ccc(C(C)(C)C)cc34)c2)cc1	-	-	-	-	-	-
COc1cc(OC)cc(C(=O)N[C@H](C(=O)OCC(=O)c2ccc3c(c2)NC(=O)CO3)C(C)C)c1	-	-	-	-	-	-
COc1cc(-c2nc(-c3cccnc3)no2)cc(OC)c1OC	-	-	-	-	-	-
CCSc1nnc(SCC(=O)c2c(N)n(C)c(=O)n(C)c2=O)s1	-	-	-	-	-	-
SMILES	TWEAK-Fn14 inh	HIF-2a inh	MITF TRPM1 inh	Shn3 inh set2	EBV LMP1 NFkB	TROY NFkB inh
COc1ccc(/C=C/c2c([N+](=O)[O-])c(=O)n(C)c(=O)n2C)c(OC)c1	-	-	-	-	-	-
Cc1c(-c2ccccn2)c(=O)[nH]n1-c1ccc(F)cc1	50.8	-	-	-	-	-
CC(=O)NC1CC2CCCC(C1)N2S(=O)(=O)c1cccc(F)c1 (centres undefined)	104	-	-	-	-	-
CCNC(=O)C1(C)CCCN1Cc1cccc(C(F)(F)F)c1 (centres undefined)	-	-	.	-	.	-
Cc1ccccc1/C(=N\S(=O)(=O)c1ccc(Br)cc1)Nc1ccccc1	-	-	.	-	-	-
Nc1ccc(-c2nc3ccc(N)cc3s2)cc1	74	-	-	-	-	-
COc1ccc(CCNC(=O)COC(=O)C23CC4CC(CC(Br)(C4)C2)C3)cc1	69.7	-	-	-	-	-
CCC(C)(C)C(=O)Nc1cccc(Cl)c1C	-	-	-	-	-	-
Cc1ccc2c(Cl)c(C(=O)Nc3cccnc3)sc2c1	58.1	-	-	-	-	-
O=C1CCC(C(=O)Nc2cccc(S(=O)(=O)Nc3ccccc3F)c2)=NN1	-	-	-	-	-	-
CC(C)CC(=O)c1c(O)c(C=O)c(O)c2c1O[C@@]1(C)[C@@H](C2)C[C@H]2C[C@@H]1C2(C)C	-	-	-	-	-	-
COc1ccc(OCCCC(=O)Nc2ccc(S(=O)(=O)N3CCOCC3)cc2)cc1	-	-	-	-	-	-
CCOC(=O)N1CCN(C(=O)C2CCN(C(=O)c3ccccc3C)CC2)CC1	-	-	74	93	-	-
CCOC(=O)c1sc(NC(=O)c2ccc(S(=O)(=O)N3CCCCC3)cc2)nc1-c1ccccc1	71.3	-	-	-	-	-
CCCCn1c(N)c(N(CC(C)C)C(=O)c2ccc(OCC3CCCO3)cc2)c(=O)[nH]c1=O (centres undefined)	-	-	-	-	-	-
COc1ccc(-c2cc3nnc(-c4ccccc4)nc3s2)cc1	72	-	-	-	-	63
COc1ccc(Cl)cc1N/C(N)=N/c1nc(C)cc(=O)[nH]1	-	-	-	-	-	-
Cc1ccc(C(=O)N/N=C(/CC(=O)c2cccs2)C(F)(F)F)cc1	-	-	-	-	-	53
C=CCn1c(O)c(N=NC(=S)Nc2ccccc2F)c2cc(S(=O)(=O)N3CCOCC3)ccc21	-	-	-	?	52	-
COc1ccc(S(=O)(=O)N2CCCC(C(=O)NCc3ccco3)C2)cc1Cl (centres undefined)	86.2	-	-	-	-	-
O=C(NCCc1ccccc1F)C1C(=O)Nc2ccccc2C(=O)N1C1CCCCC1 (centres undefined)	.	-	.	.	.	.
O=C(Nc1cc(Sc2nc3ccccc3s2)cc([N+](=O)[O-])c1)c1ccccc1F	-	-	-	-	-	-
CCn1c(=O)c2c(cnn2C)c2ccccc21	58.1	-	-	-	46.7	-
COc1ccc(C(C(=O)NC2CCCC2)N(Cc2cccnc2)C(=O)c2snc(C(N)=O)c2N)cc1 (centres undefined)	-	-	-	-	-	-
O=C(Cc1ccccc1[N+](=O)[O-])NC1CC1	-	-	-	-	-	-
CCCCCc1ccc(OCCC[n+]2ccccc2)c(CCCCC)c1	67	-	105	?	-	-
CCN1/C(=C/c2ccc3cc(C)ccc3[n+]2C)Sc2ccc3sccc3c21	-	42.4	77.3	91.2	-	-
CCOc1ccccc1/C=N/n1nnnc1N	73.6	-	-	-	-	-
CCC1CSC(Nc2ccc(C(=O)/C=C/c3ccc(Br)cc3)cc2)=N1 (centres undefined)	57	-	-	-	-	-
COc1ccc(Cn2c(-c3ccc(C)cc3)c[n+]3ccccc23)cc1	-	-	77.7	-	-	-
